Screening results deposited in PubChem by National Center for Advancing Translational Sciences (NCATS).
nsP2pro primary = blocks chikungunya virus nsP2 protease peptide cleavage; Q8JUX6; FRET peptide cleavage, nsP2pro, fluorescence 1 h; Potency, µM (highest dose often 24.9 µM), for the others: at the highest dose activity change, negative = inhibition, hits mostly inhibitors; 1.1% of 31,000 active; AID 1964107; calls by dose curve; also: nearly all actives have a fitted effect of over 60% in size
Target sequence (Q8JUX6 whole entry, looked up): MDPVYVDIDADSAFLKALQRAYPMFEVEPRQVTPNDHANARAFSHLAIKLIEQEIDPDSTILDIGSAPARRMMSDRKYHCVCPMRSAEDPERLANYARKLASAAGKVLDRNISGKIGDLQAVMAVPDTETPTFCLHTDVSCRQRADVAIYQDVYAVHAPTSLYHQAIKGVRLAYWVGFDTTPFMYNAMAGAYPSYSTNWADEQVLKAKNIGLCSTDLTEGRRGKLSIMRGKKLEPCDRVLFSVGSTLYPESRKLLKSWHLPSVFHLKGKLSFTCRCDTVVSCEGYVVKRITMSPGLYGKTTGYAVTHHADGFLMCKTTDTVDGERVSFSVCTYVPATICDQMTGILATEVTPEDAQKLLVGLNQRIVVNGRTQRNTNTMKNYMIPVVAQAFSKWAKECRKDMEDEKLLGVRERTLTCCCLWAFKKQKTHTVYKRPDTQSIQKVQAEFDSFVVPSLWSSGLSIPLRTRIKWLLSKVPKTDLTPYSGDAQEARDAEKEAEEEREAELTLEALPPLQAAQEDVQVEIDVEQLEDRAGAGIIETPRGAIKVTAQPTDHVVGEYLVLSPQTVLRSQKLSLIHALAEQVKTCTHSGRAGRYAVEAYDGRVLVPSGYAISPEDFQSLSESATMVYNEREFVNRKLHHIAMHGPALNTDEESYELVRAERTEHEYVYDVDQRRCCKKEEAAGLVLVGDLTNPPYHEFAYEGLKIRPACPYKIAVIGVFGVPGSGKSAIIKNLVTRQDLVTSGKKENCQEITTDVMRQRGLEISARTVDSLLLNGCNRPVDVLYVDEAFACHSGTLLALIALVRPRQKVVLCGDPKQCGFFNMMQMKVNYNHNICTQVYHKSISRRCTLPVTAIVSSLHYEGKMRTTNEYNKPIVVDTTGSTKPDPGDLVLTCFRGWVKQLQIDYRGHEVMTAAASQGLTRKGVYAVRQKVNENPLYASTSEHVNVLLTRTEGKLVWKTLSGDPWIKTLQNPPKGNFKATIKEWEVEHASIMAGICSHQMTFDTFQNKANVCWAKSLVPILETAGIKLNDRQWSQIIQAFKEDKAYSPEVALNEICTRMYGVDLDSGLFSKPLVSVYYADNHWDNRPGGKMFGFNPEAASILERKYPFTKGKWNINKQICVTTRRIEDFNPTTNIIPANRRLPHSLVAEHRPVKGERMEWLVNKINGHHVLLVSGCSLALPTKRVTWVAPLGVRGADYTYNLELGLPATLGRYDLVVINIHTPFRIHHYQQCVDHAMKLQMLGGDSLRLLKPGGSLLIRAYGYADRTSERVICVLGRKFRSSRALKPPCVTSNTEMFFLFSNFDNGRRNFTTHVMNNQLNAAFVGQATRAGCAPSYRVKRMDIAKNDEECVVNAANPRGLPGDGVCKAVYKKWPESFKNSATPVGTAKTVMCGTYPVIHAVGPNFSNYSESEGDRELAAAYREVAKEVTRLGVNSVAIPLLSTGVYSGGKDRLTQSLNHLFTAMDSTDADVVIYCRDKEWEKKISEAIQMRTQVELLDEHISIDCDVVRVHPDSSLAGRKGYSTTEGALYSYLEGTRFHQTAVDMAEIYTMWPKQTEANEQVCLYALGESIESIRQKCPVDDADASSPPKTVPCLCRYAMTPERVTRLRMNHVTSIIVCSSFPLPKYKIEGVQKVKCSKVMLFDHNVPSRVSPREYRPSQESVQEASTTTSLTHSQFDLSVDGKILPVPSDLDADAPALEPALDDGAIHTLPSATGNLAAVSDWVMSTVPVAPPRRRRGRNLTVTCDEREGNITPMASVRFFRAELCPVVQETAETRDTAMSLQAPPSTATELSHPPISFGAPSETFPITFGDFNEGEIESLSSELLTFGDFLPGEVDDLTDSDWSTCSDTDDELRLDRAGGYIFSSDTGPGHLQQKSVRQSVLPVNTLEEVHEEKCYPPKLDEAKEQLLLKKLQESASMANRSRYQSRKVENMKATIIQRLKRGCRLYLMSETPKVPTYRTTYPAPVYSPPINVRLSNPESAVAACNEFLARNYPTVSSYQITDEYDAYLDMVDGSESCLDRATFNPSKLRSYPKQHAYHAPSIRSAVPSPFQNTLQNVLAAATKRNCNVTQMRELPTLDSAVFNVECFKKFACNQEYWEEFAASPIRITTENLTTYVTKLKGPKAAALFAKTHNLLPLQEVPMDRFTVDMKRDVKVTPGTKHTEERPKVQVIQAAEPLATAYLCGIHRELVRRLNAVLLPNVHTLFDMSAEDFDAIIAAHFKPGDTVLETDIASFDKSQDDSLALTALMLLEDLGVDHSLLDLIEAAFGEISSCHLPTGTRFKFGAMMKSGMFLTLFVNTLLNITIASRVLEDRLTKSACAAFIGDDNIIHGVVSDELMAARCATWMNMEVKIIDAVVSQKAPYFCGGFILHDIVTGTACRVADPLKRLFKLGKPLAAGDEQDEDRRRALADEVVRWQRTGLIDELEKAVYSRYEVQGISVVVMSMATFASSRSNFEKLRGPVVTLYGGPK
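FRET cleavage of 2.5 uM peptide 2 by 150 nM CHIKV protease domain at pH 8.0 (Tris, Tween 20). Compounds at 7 concentrations (up to 25 uM) preincubated 15 min. Fluorescence read after 1 h at room temperature.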
Starred values were filed as active, the others as inactive; [ ] = remark or other dose. Shown is part of a subset that was picked to be rich in hits. % is scaled to controls: 0 for no effect and ±100 for the full control effect; potency is read from the fitted curve at half-maximal effect.

How did CCN1c2cc(C(=O)NCc3cccc(OC)c3)ccc2C(=O)N2CCCCCC21 (stereo not drawn) do in these assays?
nsP2pro primary: -26%

How did C/C=C/c1cc(OC)c2c(c1)[C@@H](C)[C@@H](c1ccc(O)c(OC)c1)O2 do in these assays?
nsP2pro primary: 11%

How did CNC(=O)c1ccc2cc(C3(O)CCn4cncc43)ccc2c1 (stereo not drawn) do in these assays?
nsP2pro primary: 9%

How did CC1COC2=C1C(=O)C(=O)c1c2ccc2c1CCCC2(C)C (stereo not drawn) do in these assays?
nsP2pro primary: 11µM*

Results for CCCCOC(=O)c1ccnc2cc(C(OCCN3CCCCC3)c3ccccc3Cl)sc12 (stereo not drawn) ?
nsP2pro primary: 33%

How did COc1ccc(CC2(CO)CCN(c3nccc(N)n3)CC2)cc1 do in these assays?
nsP2pro primary: inactive

What do the screens show for `COc1ccc(S(=O)(=O)Nc2nc(-c3cccc([N+](=O)[O-])c3)cs2)cc1OC`?
nsP2pro primary: 16%

How did CC(C)=CCN1Cc2ccccc2NC(=O)C12CCNC2 (stereo not drawn) do in these assays?
nsP2pro primary: 10µM*

Results for CC1(C)CC[C@]2(C(=O)O[C@@H]3O[C@H](CO)[C@@H](O)[C@H](O)[C@H]3O)CC[C@]3(C)C(=CCC4[C@@]5(C)C[C@@H](O)[C@H](O)[C@@](C)(CO)C5CC[C@]43C)C2C1 (stereo partly drawn) ?
nsP2pro primary: 40%[10 µM]

What do the screens show for `CCNC(=O)N[C@@H]1C=C[C@@H](c2c(C)nn(-c3ccc(C(F)(F)F)cc3)c2C)C1`?
nsP2pro primary: 11µM*

How did Cc1noc([C@@H](C)NCc2cccc(Cl)c2)c1C(=O)O do in these assays?
nsP2pro primary: inactive

What do the screens show for `CC(C)c1nn2c(=O)cc(COC(=O)c3ccc4c(c3)OCO4)nc2s1`?
nsP2pro primary: -29%

How did O=c1[nH]/c(=C\c2ccc([N+](=O)[O-])cc2)c(=O)[nH]/c1=C\c1ccc([N+](=O)[O-])cc1 do in these assays?
nsP2pro primary: 1%

How did COC(=O)[C@@H](N)CS do in these assays?
nsP2pro primary: 11µM*

Results for Oc1c(Cl)cc(Cl)cc1Sc1cc(Cl)cc(Cl)c1O ?
nsP2pro primary: 82%

Results for O=C(COc1ccccc1CNc1ccc(F)cc1)Nc1ccc(Cl)cc1 ?
nsP2pro primary: 29%

Results for CC(=O)O[C@H]1C[C@@H](O)C(C)(C)C2C[C@@H](OC(C)=O)[C@]3(C)C(CC[C@@]4(C)[C@H](c5ccoc5)OC(=O)[C@H]5O[C@]543)[C@]21C (stereo partly drawn) ?
nsP2pro primary: -25%[10 µM]

How did CCOc1ccc(Sc2cc(C(=O)NCCc3ccc(OC)c(OC)c3)c3ccccc3n2)cc1 do in these assays?
nsP2pro primary: -14%

What do the screens show for `CCC(=C(c1ccc(OCCN2CCCC2)cc1)c1ccc(OCCN2CCCC2)cc1)c1ccccc1`?
nsP2pro primary: 93%

How did Cc1nc2c(c(C)c1CCC(=O)NCc1ccc(F)cc1)c(=O)n(C)c(=O)n2C do in these assays?
nsP2pro primary: -11%

What do the screens show for `COc1ccc(C(=O)N2CCOC3(CCN(C(=O)CCN)CC3)C2)cc1`?
nsP2pro primary: -10%

Results for Cc1nc(-c2ccccc2)sc1-c1ccc(SCC(=O)NCc2ccc(Cl)cc2)nn1 ?
nsP2pro primary: -23%

Results for CCOC(=O)C1CCCN(C(=O)c2cc3c(=O)n(C)c4ccccc4c3s2)C1 (stereo not drawn) ?
nsP2pro primary: -9%

How did CCNC(=O)N[C@@H]1C=C[C@@H](c2c(C)nn(-c3ccc(OC)cc3)c2C)C1 do in these assays?
nsP2pro primary: 0%[39.2 µM]

Results for CCN(Cc1ccccc1)C(=O)c1sc2nc3n(c(=O)c2c1C)CCCC3 ?
nsP2pro primary: -15%

Results for CCc1nc(-c2c3n(c(=O)n(CCOc4ccc(F)cc4)c2=O)CCCC3)no1 ?
nsP2pro primary: inactive

Results for CCn1ccc2cc(S(=O)(=O)N3CCCN(C(=O)Nc4ccccc4OC)CC3)ccc21 ?
nsP2pro primary: -8%

Results for CCCCOC(=O)C(=O)Nc1cccc(-c2nn[nH]n2)c1 ?
nsP2pro primary: -1%

How did COC[C@H]1C[C@@H](NC(=O)c2c(-c3ccccc3)noc2C)[C@H](O)[C@@H]1O do in these assays?
nsP2pro primary: inactive

How did O=C(NC1CC1)[C@@H]1CN(CCCc2ccccc2)C[C@H]1CO do in these assays?
nsP2pro primary: -15%

What do the screens show for `O=C1c2ccccc2NC(c2ccc(-c3ccc(Br)cc3)o2)N1O` (stereo not drawn)?
nsP2pro primary: 13µM*

How did C=C(C)C(=O)OC1[C@@H]2C(=C)C(=O)O[C@@H]2C[C@@H](C)[C@@H]2C=CC(=O)[C@@]12C (stereo partly drawn) do in these assays?
nsP2pro primary: -7%

Results for O=C(NCc1ccc(Cl)cc1)c1cc2cccnn2n1 ?
nsP2pro primary: -1%[39.2 µM]

How did NS(=O)(=O)c1ccc(Cc2c(-c3cccc(-c4ccccc4)c3)nn(-c3nc(C(=O)O)cs3)c2C2CC2)cc1 do in these assays?
nsP2pro primary: inactive

What do the screens show for `Cc1c(C(=O)NCC2CCCO2)[nH]c2c1C(=O)CC(c1ccco1)C2` (stereo not drawn)?
nsP2pro primary: -22%

How did Cc1ccc(OCCn2c(CCNC(=O)C3CCCC3)nc3ccccc32)cc1 do in these assays?
nsP2pro primary: -14%

Results for Fc1ccc(-c2ccc(CNCCSc3nnnn3-c3ccccc3)o2)cc1 ?
nsP2pro primary: 13µM*

What do the screens show for `CC#CC(=O)N1CCCC(C(=O)Nc2ccc(-c3cccc(OC)c3)cc2)C1` (stereo not drawn)?
nsP2pro primary: inactive

What do the screens show for `CC1=CC2OC3[C@H](O)C[C@@](C)([C@]34CO4)[C@@]2(CO)[C@H](O)C1=O` (stereo partly drawn)?
nsP2pro primary: 0.31µM*

Results for C=C(C(=O)O)[C@@H]1CC=C2CCC[C@H](C)[C@@]2(C)C1 ?
nsP2pro primary: -18%

How did CCOC(=O)c1cnn(-c2ccc(NC(=O)C(Cl)=C(Cl)Cl)cc2)c1C(F)(F)F do in these assays?
nsP2pro primary: -1%

How did Cc1ccc(CN2CCc3nc(C(=O)Nc4cccnc4)oc3CC2)o1 do in these assays?
nsP2pro primary: 10µM*

Results for O=C(Nc1nnc(-c2ccco2)o1)c1ccc(Br)cc1 ?
nsP2pro primary: -9%

How did CC(C)C(=O)N1Cc2ccccc2NC(=O)C12CCNC2 (stereo not drawn) do in these assays?
nsP2pro primary: -8%[39.2 µM]

Results for CC(=O)OC1CCC2(C)C(CCC3(C)C2CC=C2C4C(C)C(C)CCC4(C)CCC23C)C1(C)C(=O)O (stereo not drawn) ?
nsP2pro primary: 1.2µM*

Results for NCc1ccccc1CC(=O)N[C@@H]1C(=O)N2C(C(=O)O)=C(CSc3nnnn3CC(=O)O)CS[C@H]12 ?
nsP2pro primary: 12µM*

What do the screens show for `CCN(CC)C(=O)N[C@@H]1C=C2c3cccc4[nH]cc(c34)C[C@@H]2N(C)C1`?
nsP2pro primary: 12µM*

How did C[C@]12CC[C@H](O)C[C@H]1CC[C@@H]1[C@@H]2[C@H](O)C(=O)[C@]2(C)[C@@H](c3ccc(=O)oc3)CC[C@]12O do in these assays?
nsP2pro primary: 2%

Results for N#Cc1cc(NC(=O)Nc2cccc(-c3ccncc3)n2)ccc1Cl ?
nsP2pro primary: -8%

Results for O=C(NC1CCCc2c1cnn2-c1ccc(F)cc1F)c1ccncc1 (stereo not drawn) ?
nsP2pro primary: -10%

What do the screens show for `Cc1csc(CNc2ncnc3ccc(-c4cccnc4)cc23)c1`?
nsP2pro primary: inactive

What do the screens show for `Cc1ccc(S(=O)(=O)c2cnc(SCC(=O)Nc3ccc4c(c3)OCCO4)[nH]c2=O)cc1Cl`?
nsP2pro primary: 35%

How did O=C(CN1CCCN(Cc2cccc(Cl)c2)S1(=O)=O)Nc1ccc2c(c1)OCCO2 do in these assays?
nsP2pro primary: -19%
